Drawing on PubChem BioAssay (NCATS), this text covers Potency, max response and outcome for 13 molecules.

Molecules are shown by their SMILES. Results filed as inconclusive are left out. Values without a mark were called inactive. The source made the active and inactive calls. The call rests on the fitted dose curve; in most records, active means well fitted curve in the direction sought with a large enough effect; inconclusive means small, poorly fitted or top-dose-only effect, or another doubt; inactive means no such curve, though single readings can be large; an effect the other way counts as inactive or inconclusive.

The test system of assay [1] is W2. The assay is described as follows: qHTS profiling for inhibitors of Plasmodium falciparum proliferation (AID 504749). Further: nearly all actives have a fitted effect of over 60% in size. Further: potency means the concentration at half of the fitted maximal effect. Particulars: P. falciparum in erythrocytes, SYBR Green DNA, 72 h; series mostly up to 28.7 µM. The gist of the method:
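Fluorescence of SYBR Green-bound parasite DNA, read at 485/535 nm, served as the growth measure. Infected erythrocytes were cultured with compound 72 h; artemisinin (0.29 uM) and DMSO wells defined the normalization range.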
(qHTS replaces the single test concentration by a dilution series.)

Assay [2] concerns CRL-7250. The assay can be described thus: Cytotoxic Profiling of Annotated Libraries Using Quantitative High-Throughput Screening (AID 1296008). Further: nearly all actives have a fitted effect of over 60% in size. On max response: on the % scale 0 is the no-effect control and ±100 the full control effect. The conditions noted are these: Five cell lines viability, CellTiter-Glo ATP luminescence, 48-72 h; max response: stronger effect = lower value. In outline:
(§1)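 Compounds were pin-transferred onto cells and incubated 48 or 72 hr at 37 degree Celsius, 95% humidity. CellTiter-Glo was added, plates sat 10 min at room temperature, then ATP-coupled luminescence was imaged as the viability read-out.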
A general note: In ATP-based viability assays light output follows the ATP content of the culture.

Assay [3] has as its system HEK293. Described as above. The conditions noted are these: Five cell lines viability, CellTiter-Glo ATP luminescence, 48-72 h; max response: stronger effect = lower value. The gist of the method: as §1
In assay [4] the test system is HaCat. The assay is described as above. The conditions noted are these: Five cell lines viability, CellTiter-Glo ATP luminescence, 48-72 h; max response: stronger effect = lower value. In outline:
as §1

Assay [5] deals with KB-3-1. The assay is described as above. Particulars: Five cell lines viability, CellTiter-Glo ATP luminescence, 48-72 h; max response: stronger effect = lower value. In outline:
as §1

Assay [6] relates to NIH3T3. The description is as above. The conditions noted are these: Five cell lines viability, CellTiter-Glo ATP luminescence, 48-72 h; max response: stronger effect = lower value. In outline: as §1
The subject of assay [7] is MCC-13. The assay is described as follows: qHTS assay to identify novel small-molecules to repurpose for Merkel cell carcinoma treatment (AID 1296009). Further: on the % scale 0 is the no-effect control and ±100 the full control effect; nearly all actives have a fitted effect of over 60% in size. Particulars: MCC and control cell lines, CellTiter-Glo viability, 72 h; series mostly up to 46 µM. In outline: (§2)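 Luminescence from CellTiter-Glo, read 10 min after addition at room temperature, reported viability following a 72 hr, 37 degree celsius treatment with NPC or MIPE compounds in titration; values normalized to plate controls.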

The subject of assay [8] is MCC-26. The assay is described as above. Particulars: MCC and control cell lines, CellTiter-Glo viability, 72 h; series mostly up to 46 µM. In outline:
as §2

The subject of assay [9] is MKL-1. The assay is described as above. The conditions noted are these: MCC and control cell lines, CellTiter-Glo viability, 72 h; series mostly up to 46 µM. The gist of the method:
as §2

Assay [10] has as its system UISO. The description is as above. The conditions noted are these: MCC and control cell lines, CellTiter-Glo viability, 72 h; series mostly up to 46 µM. In outline: as §2
In assay [11] the test system is WaGa. The assay is described as above. The conditions noted are these: MCC and control cell lines, CellTiter-Glo viability, 72 h; series mostly up to 46 µM. In outline:
as §2

Assay [12] has as its system C33A. The assay is described as follows: Primary qHTS to identify gynecologic anti-cancer compounds using libraries of approved drugs and bioactive compounds (AID 1345084). Further: on the % scale 0 is the no-effect control and ±100 the full control effect; nearly all actives have a fitted effect of over 55% in size. The conditions noted are these: Gynecologic cancer cell panel viability, ATPlite luminescence, 48 h; series mostly up to 57.5 µM. In outline:
(§3)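 Cells, 1,000 per well, plated 16 h, then exposed 48 h at 37 C to compounds. Viability by ATPlite luminescence after 15 min at room temperature.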

Assay [13] has as its system CAOV3. The description is as above. The conditions noted are these: Gynecologic cancer cell panel viability, ATPlite luminescence, 48 h; series mostly up to 57.5 µM. The gist of the method:
as §3

Assay [14] concerns CASKI. The description is as above. Particulars: Gynecologic cancer cell panel viability, ATPlite luminescence, 48 h; series mostly up to 57.5 µM. In outline: as §3
For assay [15], the system named is Es-2. Described as above. Particulars: Gynecologic cancer cell panel viability, ATPlite luminescence, 48 h; series mostly up to 57.5 µM. In outline:
as §3

In assay [16] the test system is HeLa. The assay is described as above. Particulars: Gynecologic cancer cell panel viability, ATPlite luminescence, 48 h; series mostly up to 57.5 µM. In outline:
as §3

Assay [17] deals with MKL-2. The assay can be described thus: qHTS assay to identify novel small-molecules to repurpose for Merkel cell carcinoma treatment (AID 1296009). Further: on the % scale 0 is the no-effect control and ±100 the full control effect; nearly all actives have a fitted effect of over 60% in size. The conditions noted are these: MCC and control cell lines, CellTiter-Glo viability, 72 h; series mostly up to 46 µM. In outline: as §2

In the case of `C#C[C@]1(O)CC[C@H]2[C@@H]3CCc4cc(OC)ccc4[C@H]3CC[C@@]21C`, the Potency entry in [1], in assay [7], in assay [8], in assay [9], in assay [10] and in [11] was “inactive” throughout. The Potency result in [12], in [13], in assay [14], in [15] and in assay [16] was “inactive” each time. Also, the max response was -13.3% in [2]; -6.93% in assay [3]; -21.7% in [4]; 0.369% in assay [5]; -5.18% in assay [6].
For `CCCCCCCCCCCCCC(=O)OC(C)C`, the Potency entry in assay [1], in [7], in assay [8], in [9], in assay [17] and in [10] was “inactive” each time. The Potency result in assay [11], in [12], in assay [13], in [14], in assay [15] and in assay [16] was “inactive” throughout. Also, the max response in assay [2] was -4.95%; in [3], -0.105%; in [4] it was -4.71%; in [5], -19%; in [6], 2.35%.
In the case of `CCOC(=O)Nc1ccc2c(c1)N(C(=O)CCN1CCOCC1)c1ccccc1S2`, the Potency result in assay [1], in assay [7], in assay [8], in assay [9], in assay [17] and in [10] was “inactive” each time. The Potency entry in [11], in assay [12], in assay [13], in [14], in assay [15] and in [16] was “inactive” each time. The max response is -6.24% in assay [2]; -28.3% in assay [3]; -10.7% in [4]; 0.404% in [5]; -4.09% in [6].
Regarding `COc1cc(C(=S)N2CCOCC2)ccc1O`, the Potency result in assay [1], in assay [7], in [8], in assay [9], in [17] and in assay [10] was “inactive” throughout. Also, the Potency entry in assay [11], in [12], in assay [13], in assay [14], in assay [15] and in assay [16] was “inactive” in each case. Also, the max response in assay [2] was -4.16%; in assay [3], -23.8%; in [4], -11.5%; in assay [5], 12.3%; in assay [6] it was -6.82%.
Turning to `CCCCCCCCCCCCCCCCO`, the Potency entry in assay [1], in [7], in assay [8], in assay [9], in assay [17] and in assay [10] was “inactive” in each case. Also, the Potency entry in assay [11], in assay [12], in [13], in assay [14], in [15] and in assay [16] was “inactive” in each case. In addition, the max response in assay [2] is -12.4%; in [3], 1.14%; in [4] it was -1.51%; in [5], 19%; in [6] it was -5.1%.
Take `CCNC(=O)NCc1cccc(Cl)c1`: the Potency result in [1], in assay [7], in assay [8], in assay [9], in assay [17] and in assay [10] was “inactive” in each case. Further, the Potency entry in assay [11], in assay [12], in [13], in [14], in assay [15] and in assay [16] was “inactive” throughout. Besides, the result in assay [2] was inactive. For the same molecule, the max response in [3] was 4.87%; in [4], -5.45%; in assay [5] it was 2.4%; in [6], 0.416%.
`Cc1c(-c2ccccc2)oc2c(C(=O)OCCN3CCCCC3)cccc2c1=O`: the Potency result in assay [1], in assay [7], in assay [8], in [9], in assay [17] and in assay [10] was “inactive” throughout. For the same molecule, the Potency result in assay [11], in [12], in assay [13], in [14], in [15] and in assay [16] was “inactive” throughout. Besides, the max response in assay [2] is -1.78%; in assay [3], -20.2%; in [4], 3.56%; in assay [5] it was -3.83%; in assay [6] it was 3.38%.
With `COc1cc(O)c(C(=O)c2ccccc2)cc1S(=O)(=O)O`, the Potency in [1] was 7.57 µM (active). Further, the max response in assay [2] is 1.74%; in assay [3] it was -6.68%; in assay [4] it was -4.69%; in assay [5] it was -4.48%; in assay [6] it was 1.08%. In addition, the Potency entry in assay [7], in assay [8], in [9], in assay [17], in assay [10] and in [12] was “inactive” in each case. Moreover, the Potency entry in assay [13], in assay [14], in assay [15] and in assay [16] was “inactive” throughout.
As to `CCOC(=O)c1ccc(N)cc1`, the Potency result in assay [1], in [7], in [9], in assay [17], in assay [10] and in assay [11] was “inactive” in each case. Also, the Potency entry in assay [12], in [13], in assay [14], in [15] and in [16] was “inactive” in each case. The max response in assay [2] was -8.72%; in assay [3], -24%; in assay [4], -25.3%; in assay [5], 1.36%; in [6], -0.465%.
As for `FC1(F)C(F)(F)C(F)(F)C2(F)C(F)(F)C(F)(F)C(F)(F)C(F)(F)C2(F)C1(F)F` (centres undefined), the Potency entry in [1], in [7], in assay [8], in assay [9], in assay [17] and in assay [10] was “inactive” each time. For the same molecule, the Potency result in [11], in [12], in [14], in assay [15] and in assay [16] was “inactive” each time. Also, the max response in assay [2] was 4.26%; in assay [3], 3.06%; in assay [4], 0.333%; in assay [5] it was 4.98%; in assay [6] it was 1.4%.
`O=S(=O)(O)c1ccc(O)cc1`: the Potency entry in assay [1], in [7], in assay [9], in assay [17], in assay [10] and in assay [11] was “inactive” each time. Moreover, the Potency entry in assay [12], in assay [13], in assay [14], in assay [15] and in assay [16] was “inactive” in each case. Further, the max response in assay [2] was -8.14%; in assay [3], 2.28%; in assay [4], -3.34%; in [5] it was -1.6%; in assay [6], 1.54%.
Consider `N[C@H](C(=O)O)[C@@H](O)c1ccc(O)c(O)c1`, for which the result in assay [2] was inactive. For the same molecule, the max response in [3] was -0.734%; in assay [4], 1.85%; in assay [5], -1.88%; in [6] it was 0.856%. In addition, the Potency entry in assay [7], in assay [8], in assay [9], in assay [17], in [10] and in assay [11] was “inactive” throughout. In addition, the Potency entry in assay [12], in assay [14], in assay [15] and in assay [16] was “inactive” in each case.
As to `COP(=O)(OC)OC(c1ccc(Cl)cc1)P(=O)(OC)OC` (centres undefined), the Potency entry in assay [1], in assay [7], in assay [8], in assay [9], in [17] and in assay [10] was “inactive” in each case. Also, the Potency result in assay [11], in [12], in [13], in assay [14], in assay [15] and in assay [16] was “inactive” in each case. Further, the max response in assay [2] is -8.32%; in [3], -64.4%; in [4] it was -2.94%; in [5], 0.95%; in assay [6], -38.8%.
